Laboratory results reported in publication PMC9838217, “Structure of SALL4 zinc finger domain reveals link between AT-rich DNA binding and Okihiro syndrome”.
Changes are numbered by the printed parent chain.

Key:
[1] = biological target: T1, SALL4 ZFC4 R900W (HT-SELEX) (Mus musculus, UniProt Q8BX22 870-940, R900W); test: HT-SELEX; high values mean tight binding; settings: protein: recombinant; vector His6-GST; dsDNA, one strand shown
T1 sequence: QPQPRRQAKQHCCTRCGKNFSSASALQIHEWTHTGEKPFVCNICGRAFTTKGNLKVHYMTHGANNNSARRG
How it was run: (§1)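 A 100 µl reaction of 10 mM Tris–HCl pH 7.5, 50 mM NaCl, poly(dI-dC) and DTT held purified recombinant mouse SALL4 zinc finger cluster 4 (residues 870–940, 1 µg) and library DNA (1.5 µg first cycle, 200 ng later) for 10 min at room temperature. Complexes captured on Ni2+ beads were washed, PCR-amplified and reselected for up to 6 cycles, in triplicate, then MiSeq-sequenced and scanned for 6-mers. Binding signal is the read fraction of each canonical k-mer expressed as fold change over the initial random library.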

[2] = biological target: T2, SALL4 ZFC4 G921D (HT-SELEX) (Mus musculus, UniProt Q8BX22 870-940, G921D); test: HT-SELEX; high values mean tight binding; settings: protein: recombinant; vector His6-GST; dsDNA, one strand shown
T2 sequence: T1 sequence with W31R, G52D
How it was run: as §1

Row | Sequence | binding signal [1] [fold-change vs cycle 0] | binding signal [2] [fold-change vs cycle 0]
1 | CGCACG | 0.0997 ± 0.0037 | 0.21 ± 0.071
2 | CGCGCC | 0.0255 ± 0.00279 | 0.0934 ± 0.0574
3 | AAGGCC | 0.32 ± 0.0161 | 0.435 ± 0.0818
4 | CTGCCC | 0.166 ± 0.00951 | 0.291 ± 0.0763
5 | CCCCAG | 0.289 ± 0.0372 | 0.38 ± 0.0427
6 | CCAGCA | 0.359 ± 0.0242 | 0.477 ± 0.0744
7 | ACCGCA | 0.267 ± 0.0189 | 0.39 ± 0.0525
8 | CCCCGA | 0.246 ± 0.0185 | 0.358 ± 0.0831
9 | CAGCCA | 0.309 ± 0.0234 | 0.442 ± 0.0984
10 | CGCCTC | 0.152 ± 0.0261 | 0.277 ± 0.0696
11 | GCGAGC | 0.103 ± 0.00798 | 0.229 ± 0.0707
12 | GCCGGC | 0.0318 ± 0.0022 | 0.112 ± 0.0697
13 | GATCGC | 0.301 ± 0.0313 | 0.461 ± 0.0896
14 | ATGCGC | 0.153 ± 0.00714 | 0.28 ± 0.0818
15 | ATCGGC | 0.223 ± 0.00552 | 0.362 ± 0.0707
16 | AGTGCG | 0.276 ± 0.0168 | 0.407 ± 0.068
17 | CGCAGA | 0.265 ± 0.0309 | 0.379 ± 0.0778
18 | CGCCAC | 0.103 ± 0.0044 | 0.216 ± 0.0502
19 | CACCGG | 0.216 ± 0.0195 | 0.331 ± 0.0683
20 | GGACCC | 0.246 ± 0.0211 | 0.387 ± 0.0656
21 | CCGCAA | 0.234 ± 0.0164 | 0.347 ± 0.0535

Row | Sequence | binding signal [1] [fold-change vs cycle 0] | binding signal [2] [fold-change vs cycle 0]
22 | CCTGCC | 0.172 ± 0.00852 | 0.294 ± 0.0738
23 | GAGCGC | 0.088 ± 0.00871 | 0.196 ± 0.0698
24 | GCGAAC | 0.281 ± 0.0107 | 0.417 ± 0.0584
25 | GCTAGC | 0.329 ± 0.0178 | 0.477 ± 0.0879
26 | CGACGA | 0.288 ± 0.00345 | 0.415 ± 0.0734
27 | CGATCG | 0.329 ± 0.0324 | 0.53 ± 0.115
28 | ATGCCG | 0.222 ± 0.0038 | 0.36 ± 0.0731
29 | AGCCCC | 0.191 ± 0.0184 | 0.329 ± 0.0672
30 | AGCCGA | 0.263 ± 0.0162 | 0.384 ± 0.065
31 | CCGAGG | 0.251 ± 0.0139 | 0.375 ± 0.0741
32 | CAACGC | 0.263 ± 0.00747 | 0.409 ± 0.0649
33 | CGCCTA | 0.26 ± 0.0104 | 0.413 ± 0.0625
34 | GACCCC | 0.276 ± 0.00974 | 0.391 ± 0.051
35 | GGTCGA | 0.33 ± 0.0136 | 0.48 ± 0.0759
36 | GCCACC | 0.153 ± 0.0112 | 0.282 ± 0.0759
37 | CAGGGC | 0.185 ± 0.0225 | 0.31 ± 0.0787
38 | GTCGGA | 0.35 ± 0.00494 | 0.501 ± 0.0597
39 | CCCCCG | 0.133 ± 0.00946 | 0.239 ± 0.0586
40 | CCCTCG | 0.278 ± 0.0226 | 0.388 ± 0.0906
41 | CACCCG | 0.244 ± 0.0244 | 0.342 ± 0.0506
